Screening data: PubChem BioAssay, several laboratories
SENP8 block-1: blocks human SENP8 cleavage of Nedd8 substrate | inhibition, % at 20 µM | Q96LD8 | recombinant SENP8, Nedd8 substrate fluorescence | AID 602440 | actives 0.64% (n = 360,000); in the data active = inhibition mostly above about 40%, no sharp cut-off; inactive = mostly below about 27%
SENP6 block: blocks the human protease SENP6; Recombinant SENP6 catalytic domain, aminoluciferin luminescence; Q9GZR1; inhibition, % at 10 µM; actives 1.8% (n = 330,000);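 active = inhibition above about 50% at the single tested dose, limit read from the data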;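 note: plate controls were DMSO wells with enzyme for no effect and DMSO wells lacking enzyme for full effect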
Target sequence (Q9GZR1 628-1112 limits assumed): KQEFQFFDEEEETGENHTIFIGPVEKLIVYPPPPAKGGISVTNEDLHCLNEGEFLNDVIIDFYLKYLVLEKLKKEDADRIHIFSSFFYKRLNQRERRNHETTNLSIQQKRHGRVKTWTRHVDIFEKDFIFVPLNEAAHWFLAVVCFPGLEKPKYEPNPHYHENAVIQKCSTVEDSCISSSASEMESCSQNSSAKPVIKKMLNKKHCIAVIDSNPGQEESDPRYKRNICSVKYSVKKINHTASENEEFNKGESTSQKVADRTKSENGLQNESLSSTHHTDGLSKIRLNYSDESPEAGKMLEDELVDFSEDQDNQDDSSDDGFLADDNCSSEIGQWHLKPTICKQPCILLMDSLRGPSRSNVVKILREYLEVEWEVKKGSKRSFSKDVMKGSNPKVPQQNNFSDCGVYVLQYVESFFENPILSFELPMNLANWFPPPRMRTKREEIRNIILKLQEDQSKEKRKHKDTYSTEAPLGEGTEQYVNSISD
Platelet DG rel: modulates dense granule release in human platelets; human platelet-rich plasma, SFLLRN dense granule ATP release, luminescence; inhibition, %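 (compounds screened at 7.5 µM in platelet-rich plasma)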; actives 0.22% (n = 300,000);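 active = mean replicate score, as percent of positive control, at or above 50; inconclusive = mean below 50 but at least one replicate at or above 50; inactive = mean and every replicate below 50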
SENP8 block-2: inhibitors of human SENP8 protease. purified SENP8, Z-RLRGG-aminoluciferin cleavage, luminescence. Q96LD8. actives 1.2% (n = 330,000). inhibition, % at 10 µM; in the data active = inhibition above about 50%
SENP7 inh: SENP7 protease inhibition. AID 434973. recombinant SENP7, Z-RLRGG-aminoluciferin luminescence, 40 min. inhibition, % at 5 µM. actives 1.5% (n = 330,000). Q9BQF6;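 active = inhibition above about 50% at the single test dose, limit read from the data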;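 note: plate controls were DMSO with enzyme for no effect and no enzyme buffer wells for full effect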
SENP8 conf: human SENP8 inhibition, confirmed; shares compounds with SENP7 inh; AID 488912; Recombinant SENP8, Z-RLRGG-aminoluciferin luminescence, 60 min; actives 40% (n = 6,200); inhibition, % at 12.5 µM;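 active = mean inhibition across replicates above about 50%, limit read from the data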
SENP6 confirm: confirmation of human SENP6 protease inhibitors. inhibition, % at 12.5 µM. shares compounds with SENP7 inh. actives 58% (n = 6,200). recombinant SENP6, Z-RLRGG-aminoluciferin luminescence
SENP7 conf: human SENP7 inhibition, confirmed | shares compounds with SENP7 inh | recombinant SENP7, Z-RLRGG-aminoluciferin luminescence, 40 min | inhibition, % at 12.5 µM | actives 69% (n = 6,200) | AID 488917
Casp3 SENP sel: inhibits human caspase-3 in SENP selectivity test | shares compounds with SENP7 inh | purified caspase-3, Z-DEVD-aminoluciferin luminescence, 60 min | inhibition, % at 12.5 µM | actives 60% (n = 6,200);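 active = mean inhibition above about 50%, limit read from the data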;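 note: plate controls were enzyme with DMSO for no effect and wells without caspase-3 for full effect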
Target sequence (P42574 28-227 limits assumed): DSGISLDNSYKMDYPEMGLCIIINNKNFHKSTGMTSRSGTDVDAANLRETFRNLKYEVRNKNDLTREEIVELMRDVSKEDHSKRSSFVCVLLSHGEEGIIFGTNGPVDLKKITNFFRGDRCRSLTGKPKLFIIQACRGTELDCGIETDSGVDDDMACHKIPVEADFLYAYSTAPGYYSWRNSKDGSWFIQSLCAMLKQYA
SENP luc ctr: interferes with luciferase luminescence in SENP counter-screen. shares compounds with SENP7 inh. Pre-incubated SENP8/Z-RLRGG-aminoluciferin, luciferase luminescence interference. inhibition, % at 12.5 µM. actives 39% (n = 6,200). AID 488919;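 active = mean inhibition above about 50% when retested at one dose, limit read from the data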;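 note: plate controls were DMSO wells with completed reaction for no effect and substrate without enzyme for full effect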
Numbers without * were called inactive; u = inconclusive; x = no result given. Only some compounds are listed: those with a hit (about 2.4% of all), similar ones and a draw of the others.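 Rule for the calls, unless noted: active = mean inhibition above about 50% in the one-dose retest (limit read from the data); inactive = the rest.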

SMILES | SENP8 block-1 | SENP6 block | Platelet DG rel | SENP8 block-2 | SENP7 inh | SENP8 conf | SENP6 confirm | SENP7 conf | Casp3 SENP sel | SENP luc ctr
O=C(Nc1cccc(O)c1)c1cc(-c2ccccc2Cl)on1 | 3.0 | 96.9* | 33.7 | 93.2* | 95.1* | 11.3 | 94.2* | 100.6* | 86.9* | 93.9*
CCCC(=O)Nc1ccc(C#Cc2ccccc2)cc1 | 10.9 | 45.1 | 9.3 | 6.3 | 51.4* | 2.1 | 12.9 | 18.8 | 12.7 | 1.9
CCc1ccc(Nc2nnc(SCC(=O)Nc3ccc(C(=O)O)cc3)s2)cc1 | 20.7 | 5.7 | 5.1 | 52.4* | 52.9* | -12.1 | 51.1* | 45.9 | 60.4* | 7.8
O=c1cc(CO)occ1OCc1cccc(F)c1 | 12.9 | -5.8 | 2.2 | 0.5 | -8.4 | x | x | x | x | x
Cc1ccc(O)c(-c2cc(-c3ccccc3F)[nH]n2)c1 | 22.8 | 62.3* | -29.8 | 57.0* | 54.6* | 65.7* | 71.5* | 92.4* | 28.1 | 14.2
C/C(=N\NC(=O)c1ccc2ccccc2c1)c1cccs1 | -4.1 | 84.1* | x | 69.9* | 83.3* | 54.2* | 52.8* | 92.8* | 84.1* | 10.3
O=c1cc(-c2ccc3c(c2)OCCO3)oc2ccc(Cl)cc12 | -397.9 | 35.8 | -3.0 | 15.9 | 90.9* | 23.4 | 25.6 | 43.2 | 40.6 | 11.4
O=C(CSc1ncccc1-c1nc2ccccc2[nH]1)N1CCc2ccccc21 | -178.6 | -0.3 | 6.1 | -11.0 | 55.4* | 4.3 | -2.3 | 16.0 | 11.4 | 5.6
O=C(NC1=C(Nc2ccc(F)cc2)C(=O)c2ccccc2C1=O)c1ccc(Cl)cc1 | 93.0* | 63.5* | 0.1 | 18.8 | 24.6 | 35.7 | 60.0* | 18.6 | 7.8 | -0.6
O=[N+]([O-])c1cccnc1NCCNc1ncc(C(F)(F)F)cc1Cl | 26.3 | 66.9* | -6.6 | 35.8 | 57.9* | 59.6* | 56.2* | 82.8* | 36.7 | 47.0
COc1ccc(S(=O)(=O)Nc2c(NC3CCCCC3)c3ccccc3oc2=O)cc1OC | -72.9 | -8.9 | 4.7 | -2.4 | 1.3 | x | x | x | x | x
Cc1ncc(CO)c(/C=N/N=C/c2ccccc2O)c1O | -35.2 | 60.4* | 10.0 | 32.1 | 25.4 | 7.1 | 7.1 | 8.6 | 9.3 | 5.0
O=C(NCC(c1ccco1)N1CCc2ccccc2C1)c1ccc(F)cc1 (stereo not given) | -0.1 | 2.7 | 1.9 | 5.5 | -0.1 | x | x | x | x | x
CCC(=O)Nc1cccc(NC(=O)c2ccccc2Br)c1 | 5.0 | 16.8 | 41.5 | 5.6 | 0.4 | x | x | x | x | x
Cn1c(COc2ccccc2O)[n+](C)c2ccccc21 | -6.0 | 11.1 | x | 6.4 | 1.0 | x | x | x | x | x
Cc1ccc(OC(C)C(=O)Nc2ncc(Cl)cc2Cl)c([N+](=O)[O-])n1 (stereo not given) | -165.4 | -10.6 | x | -7.4 | -6.7 | x | x | x | x | x
CCOC(=O)c1cc2c(=O)c3ccccc3oc2nc1C | 7.0 | 58.0* | 8.8 | 43.6 | 58.4* | 42.3 | 42.8 | 67.2* | 73.6* | 18.8
N#Cc1c(C(F)(F)F)cc(-c2cccc(Cl)c2)[nH]c1=O | -268.4 | 73.6* | -7.9 | 78.4* | 3.6 | 90.9* | 91.1* | 95.5* | 74.5* | 88.7*
Cc1cccc(C)c1NC(=S)N1CC(C)OC(C)C1 (stereo not given) | 25.4 | -30.7 | -17.6 | -7.9 | 7.2 | x | x | x | x | x
O=C(Nc1c(-c2ccccc2)[nH][nH]c1=O)c1ccc(-c2ccccc2)cc1 | 15.7 | x | x | x | x | x | x | x | x | x
Oc1ccc(C=Nc2cccc3ncccc23)c(O)c1 | 22.9 | 91.2* | 5.7 | 44.1 | 46.1 | 11.7 | 17.3 | 0.8 | 3.9 | 2.0
O=C(CSC(=S)N1CCCC1)N/N=C/c1c(O)[nH]c(=S)[nH]c1=O | -50.4 | -4.4 | x | 7.4 | 8.7 | x | x | x | x | x
CC(=Nc1ccc(C)cc1)c1sc2ccccc2c1O | -52.9 | 94.0* | 19.8 | 90.1* | 95.5* | 94.6* | 95.8* | 100.6* | 85.0* | 48.1
CCCCCc1ccc(-c2cn(Cc3ccc(C(=O)c4ccccc4)cc3)nn2)cc1 | 20.5 | 8.4 | -2.2 | 0.3 | 7.6 | x | x | x | x | x
CC(=O)N1c2ccccc2N=C(c2ccc(C(F)(F)F)cc2)C1C(=O)NC1CCCC1 (stereo not given) | -102.9 | x | x | x | x | x | x | x | x | x
SMILES | SENP8 block-1 | SENP6 block | Platelet DG rel | SENP8 block-2 | SENP7 inh | SENP8 conf | SENP6 confirm | SENP7 conf | Casp3 SENP sel | SENP luc ctr
O=C(NCc1ccccc1)c1cccc(NC(=O)C2CCCC2)c1 | 1.6 | x | x | x | x | x | x | x | x | x
COc1ccc(-c2nsc3c(N4CCCCC4)ncnc23)cc1 | -257.0 | 66.6* | 17.7 | 91.9* | 95.1* | 0.4 | 5.2 | -0.5 | 1.9 | 15.9
O=C(Nc1ccc2c(c1)OCO2)C(=O)c1c[nH]c2ccccc12 | 14.5 | 46.1 | 35.5 | 13.1 | 81.5* | 12.8 | 23.9 | 78.9* | 75.0* | 19.0
CSC1=C(C#N)C(c2ccccc2)C(C(C)=O)=C(C)N1 (stereo not given) | -17.5 | 4.5 | -0.4 | -3.7 | 0.8 | x | x | x | x | x
CC(C)(C)NC(=O)CN(CC1CCCO1)C(=O)CNS(=O)(=O)c1ccc(F)cc1 (stereo not given) | 10.7 | -0.6 | 2.4 | -1.5 | -9.7 | x | x | x | x | x
OCc1ccc(N=Nc2ccccc2)cc1 | 19.6 | 43.0 | 7.6 | 23.7 | 54.9* | 35.4 | 34.8 | 73.5* | 51.7* | 53.2*
CCC(=NCc1ccccc1)c1c(C(F)(F)F)[nH]n(-c2nc3ccccc3s2)c1=O | 6.8 | 85.2* | -1.1 | 60.5* | 88.7* | 17.8 | 11.8 | 19.5 | 63.5* | 48.6
CCc1ccc(C(=O)COC(=O)[C@@H](NC(N)=O)[C@@H](C)CC)cc1 | 5.2 | -2.0 | 3.3 | -3.9 | 4.0 | x | x | x | x | x
Nc1cc(C2CCCC2)nn1-c1ccccc1 | 4.8 | 62.1* | 43.3 | 32.3 | 41.5 | 37.5 | 38.9 | 77.0* | 81.4* | 55.0*
C/C(=N\NC(=O)COc1ccc2ccccc2c1)c1cccs1 | -1.1 | -10.5 | 10.0 | -7.0 | -9.4 | x | x | x | x | x
Cn1nc(/C=C/c2ccccc2)ccc1=O | -396.3 | 54.2* | 12.2 | 41.3 | 57.8* | 28.4 | 31.6 | 75.7* | 76.5* | 55.0*
NC(=N\N=CCc1ccccc1)/C(N)=N/N=CCc1ccccc1 | 37.1 | x | x | x | x | x | x | x | x | x
Brc1ccc(-n2cnc(-c3ccccc3)c2)cc1 | 8.4 | 71.1* | x | 69.2* | 79.3* | 61.2* | 62.0* | 91.6* | 58.9* | 17.9
CCOC(=O)c1ccc(NCc2nc3ccccc3n2C)cc1 | 8.7 | 46.4 | 11.6 | 61.1* | 79.1* | 82.1* | 83.2* | 95.9* | 86.2* | 83.2*
